“And” between values parts separate entries of the source, which are not always exact repeats. Equal entries are not always repeated. A structure can be active in one record and inactive in another. The source made the active and inactive calls. How the source made its calls: active means hit-call score of the fitted dose curve at least 0.9, where 1 is the maximum; inactive means score below 0.9.
Read-out: Interleukin-8 (IL8), CXCL8 (gene 3576)
Assay: BSK_IMphg_IL8: BioMAP Diversity Plus: IMphg Assay for Interleukin-8 (IL8) Biomarker Activity (AID 2284277)
Settings: primary human endothelial cells with macrophages
Outline: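 Co-culture of human venular endothelial cells and macrophages exposed to chemicals for 24 h; IL-8 quantified by ELISA and compared against the DMSO baseline, with SRB total-protein staining in parallel cultures for cytotoxicity.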

SMILES	AC50	outcome
O=C(O)CCC(F)(F)C(F)(F)C(F)(F)C(F)(F)C(F)(F)C(F)(F)F	14.2 µM (active) and 23 µM (active) and 17.1 µM (active)	
O=C(CC(=O)C(F)(F)C(F)(F)C(F)(F)F)c1cccs1	22.4 µM (active)	inactive
O=S(=O)(O)C(F)(F)C(F)(F)C(F)(F)C(F)(F)C(F)(F)C(F)(F)C(F)(F)C(F)(F)C(F)(F)C(F)(F)F	12.2 µM (active)	inactive
O=P(O)(O)CCC(F)(F)C(F)(F)C(F)(F)C(F)(F)C(F)(F)C(F)(F)F		inactive
O=P(O)(O)CCC(F)(F)C(F)(F)C(F)(F)C(F)(F)C(F)(F)C(F)(F)C(F)(F)C(F)(F)F	40.1 µM (active)	inactive
O=C(O)C(F)(F)OC(F)(F)C(F)(F)OC(F)(F)C(F)(F)OC(F)(F)C(F)(F)C(F)(F)C(F)(F)F	54.2 µM (active) and 7.06 µM (active)	
C=CC(=O)OCCC(F)(F)C(F)(F)C(F)(F)C(F)(F)C(F)(F)C(F)(F)C(F)(F)C(F)(F)F		inactive
CN(CCO)S(=O)(=O)C(F)(F)C(F)(F)C(F)(F)C(F)(F)C(F)(F)C(F)(F)C(F)(F)C(F)(F)F		inactive
CN(Cc1cnc2nc(N)nc(N)c2n1)c1ccc(C(=O)N[C@@H](CCC(=O)O)C(=O)O)cc1		inactive
OCC(F)(F)C(F)(F)C(F)(F)C(F)(F)C(F)(F)C(F)(F)C(F)(F)C(F)(F)C(F)(F)C(F)(F)C(F)(F)F	0.216 µM (active)	inactive
O=C(O)CCC(F)(F)C(F)(F)C(F)(F)C(F)(F)C(F)(F)F		inactive

Read-out: Intercellular Adhesion Molecule 1 (ICAM1), ICAM1 (gene 3383)
Assay: BSK_BE3C_ICAM1: BioMAP Diversity Plus: BE3C Assay for Intercellular Adhesion Molecule 1 (ICAM1) Biomarker Activity (AID 2284278);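 on outcome: cell-surface ICAM-1 protein level quantified by ELISA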
Settings: primary human bronchial epithelial cells
Outline: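 Primary human bronchial epithelial cells in BE3C system, 24 h after chemical dosing; cell-surface ICAM-1 measured by ELISA relative to DMSO. Parallel SRB staining (0.1% SRB after 10% TCA fixation, read at 560 nm) assessed cytotoxicity.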

SMILES	outcome	AC50
O=C(O)CCC(F)(F)C(F)(F)C(F)(F)C(F)(F)C(F)(F)C(F)(F)F	inactive	
O=C(CC(=O)C(F)(F)C(F)(F)C(F)(F)F)c1cccs1		42.2 µM (active) and 35.1 µM (active)
O=S(=O)(O)C(F)(F)C(F)(F)C(F)(F)C(F)(F)C(F)(F)C(F)(F)C(F)(F)C(F)(F)C(F)(F)C(F)(F)F	inactive	
O=P(O)(O)CCC(F)(F)C(F)(F)C(F)(F)C(F)(F)C(F)(F)C(F)(F)F	inactive	
O=P(O)(O)CCC(F)(F)C(F)(F)C(F)(F)C(F)(F)C(F)(F)C(F)(F)C(F)(F)C(F)(F)F	inactive	
O=C(O)C(F)(F)OC(F)(F)C(F)(F)OC(F)(F)C(F)(F)OC(F)(F)C(F)(F)C(F)(F)C(F)(F)F		6.39 µM (active) and 5.8 µM (active)
C=CC(=O)OCCC(F)(F)C(F)(F)C(F)(F)C(F)(F)C(F)(F)C(F)(F)C(F)(F)C(F)(F)F	inactive	
CN(CCO)S(=O)(=O)C(F)(F)C(F)(F)C(F)(F)C(F)(F)C(F)(F)C(F)(F)C(F)(F)C(F)(F)F	inactive	
Oc1ccc(Cc2ccccc2O)cc1	inactive	
CCCCCCCCCCCC		7.01 µM (active) and 6.7 µM (active)
O=C1NS(=O)(=O)c2ccccc21	inactive	
CN(Cc1cnc2nc(N)nc(N)c2n1)c1ccc(C(=O)N[C@@H](CCC(=O)O)C(=O)O)cc1	inactive	
OCC(F)(F)C(F)(F)C(F)(F)C(F)(F)C(F)(F)C(F)(F)C(F)(F)C(F)(F)C(F)(F)C(F)(F)C(F)(F)F	inactive	
O=C(O)CCC(F)(F)C(F)(F)C(F)(F)C(F)(F)C(F)(F)F	inactive	
Oc1c(Cl)cc(Cl)cc1Sc1cc(Cl)cc(Cl)c1O		5.56 µM (active) and 6.58 µM (active)

Read-out: Interferon-inducible T-cell alpha chemoattractant (ITAC), CXCL11 (gene 6373)
Assay: BSK_BE3C_ITAC: BioMAP Diversity Plus: BE3C Assay for Interferon-inducible T-cell alpha chemoattractant (ITAC) Biomarker Activity (AID 2284279)
Settings: primary human bronchial epithelial cells
Outline: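 Steps: dose human bronchial epithelial cells with chemical; incubate 24 h; measure I-TAC by ELISA; fit endpoint in positive direction against DMSO control. Cytotoxicity was checked in parallel cultures by SRB staining at harvest.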

SMILES	outcome	AC50
O=C(O)CCC(F)(F)C(F)(F)C(F)(F)C(F)(F)C(F)(F)C(F)(F)F	inactive	
O=C(CC(=O)C(F)(F)C(F)(F)C(F)(F)F)c1cccs1		24.7 µM (active) and 24.1 µM (active)
O=S(=O)(O)C(F)(F)C(F)(F)C(F)(F)C(F)(F)C(F)(F)C(F)(F)C(F)(F)C(F)(F)C(F)(F)C(F)(F)F	inactive	21.8 µM (active)
O=P(O)(O)CCC(F)(F)C(F)(F)C(F)(F)C(F)(F)C(F)(F)C(F)(F)F	inactive	
O=P(O)(O)CCC(F)(F)C(F)(F)C(F)(F)C(F)(F)C(F)(F)C(F)(F)C(F)(F)C(F)(F)F	inactive	
O=C(O)C(F)(F)OC(F)(F)C(F)(F)OC(F)(F)C(F)(F)OC(F)(F)C(F)(F)C(F)(F)C(F)(F)F		5.77 µM (active) and 5.71 µM (active)
C=CC(=O)OCCC(F)(F)C(F)(F)C(F)(F)C(F)(F)C(F)(F)C(F)(F)C(F)(F)C(F)(F)F	inactive	
CN(CCO)S(=O)(=O)C(F)(F)C(F)(F)C(F)(F)C(F)(F)C(F)(F)C(F)(F)C(F)(F)C(F)(F)F	inactive	
Oc1ccc(Cc2ccccc2O)cc1	inactive	
CCCCCCCCCCCC		8.03 µM (active) and 6.71 µM (active)
O=C1NS(=O)(=O)c2ccccc21	inactive	
CN(Cc1cnc2nc(N)nc(N)c2n1)c1ccc(C(=O)N[C@@H](CCC(=O)O)C(=O)O)cc1	inactive	
OCC(F)(F)C(F)(F)C(F)(F)C(F)(F)C(F)(F)C(F)(F)C(F)(F)C(F)(F)C(F)(F)C(F)(F)C(F)(F)F	inactive	
O=C(O)CCC(F)(F)C(F)(F)C(F)(F)C(F)(F)C(F)(F)F	inactive	
Oc1c(Cl)cc(Cl)cc1Sc1cc(Cl)cc(Cl)c1O		3.3 µM (active) and 3.57 µM (active)
